Structures are written as SMILES. Calls of active or inactive are those of the source.

The experiment deals with NADPH oxidase 2 (Homo sapiens) (UniProt P04839). In words: NOX2-dependent H2O2 signal modulators, primary screen, NOX inhibitor project, cell-based, HEK293-NOX2, PMA-stimulated, Amplex Red fluorescence (AID 1159). Further: test concentration not given here. Conditions: 45 min, higher = more signal, called active from +8 up or from −8 down.
Sequence of NADPH oxidase 2 (Homo sapiens) (P04839 whole entry, looked up): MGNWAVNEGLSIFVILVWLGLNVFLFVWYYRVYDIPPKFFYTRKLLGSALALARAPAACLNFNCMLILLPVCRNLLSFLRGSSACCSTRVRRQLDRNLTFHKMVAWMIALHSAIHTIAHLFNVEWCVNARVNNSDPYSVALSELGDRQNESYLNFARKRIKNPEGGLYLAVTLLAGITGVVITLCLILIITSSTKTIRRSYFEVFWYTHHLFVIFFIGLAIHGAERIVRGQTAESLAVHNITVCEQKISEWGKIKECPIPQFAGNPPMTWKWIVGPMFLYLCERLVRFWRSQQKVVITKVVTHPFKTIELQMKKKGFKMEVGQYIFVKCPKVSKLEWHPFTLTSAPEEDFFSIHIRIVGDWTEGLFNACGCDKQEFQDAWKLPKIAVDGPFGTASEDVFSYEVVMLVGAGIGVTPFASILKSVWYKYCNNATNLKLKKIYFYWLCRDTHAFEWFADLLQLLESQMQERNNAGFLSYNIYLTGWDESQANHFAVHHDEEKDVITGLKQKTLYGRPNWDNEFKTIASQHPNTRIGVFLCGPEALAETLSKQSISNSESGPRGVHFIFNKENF
Turning to `O=C1C2C=CC(C(O)Cc3ccccc3)N(n3cnnc3)C2C(=O)N1Cc1ccccc1` (stereo not given), the z-score was -0.112 (inactive).
Consider `CCCC[C@@H]1C[C@H]1[C@@H](NC(=O)c1ccco1)c1ccc(-c2ccccc2)cc1`, for which the z-score was -4.04 (inactive).
As for `C[C@@]1([C@@H](NC(=O)c2ccc(-c3ccccc3)cc2)c2ccc(Cl)cc2)C[C@H]1C1CCCCC1`, the z-score is -0.75 (inactive).
As for `COC(=O)c1c(CC[C@@H](CO)NC(=O)NCCn2cc(C3(O)CCCC3)nn2)oc(C(C)=O)c1C(=O)OC`, the z-score is -0.278 (inactive).
`CC1(C)C2C=C(C(O)C3C=CC4C(=O)NC(=O)C4N3Nc3ccc(Cl)cc3Cl)C[C@@H]1C2` (stereo not given in full): the z-score was -0.197 (inactive).
`NC(=O)NCC#Cc1ccc2c(c1)[C@]1(C(=O)N2)[C@H](C(=O)Nc2nc3ccccc3s2)[C@H]2C(=O)O[C@H](c3ccccc3)[C@H](c3ccccc3)N2[C@@H]1c1ccccc1OCCO`: the z-score is 0.643 (inactive).
As for `COC(=O)[C@@]1(Cc2ccc(F)cc2)[C@H]2c3cc(C(=O)N(C)C)n(Cc4cc(F)c(F)c(F)c4)c3C[C@H]2CN1C(=O)c1ccccc1`, the z-score was 0.525 (inactive).
For the compound `[N-]=[N+]=NCc1ccccc1[C@@H]1OC(c2ccc(OCCCO)cc2)=N[C@]1(Cc1ccccc1)C(=O)NCC(O)CO` (stereo not given in full), the z-score is -0.847 (inactive).
In the case of `COc1cc2c(cc1OC)CN(C(=O)[C@@H]1[C@H]3C(=O)O[C@H](c4ccccc4)[C@H](c4ccccc4)N3[C@H](c3ccc(O)cc3)[C@@]13C(=O)Nc1ccccc13)CC2`, the z-score is 0.00476 (inactive).
To `[N-]=[N+]=Nc1ccccc1[C@H]1OC(c2ccc(OCCCO)cc2)=N[C@@]1(CCS(=O)(=O)c1ccccc1)C(=O)NCC(O)CO` (stereo not given in full) belongs 1.09 (inactive); to `O=C1NC(=O)C2C1C=CC(C(O)c1cccs1)N2Nc1ccc(Cl)cc1Cl` (stereo not given), -0.483 (inactive).
Turning to `C=CCNC(=O)[C@H]1[C@@H]2C(=O)O[C@@H](c3ccccc3)[C@@H](c3ccccc3)N2[C@@H](c2ccccc2OCCO)[C@]12C(=O)Nc1ccc(C#CCCO)cc12`, the z-score is 1.76 (inactive).
Take `CC(C)C(CO)N1C(=O)[C@@H]2C3C(=O)OCCC/C=C\[C@H]3OC23C=CCN(CCN2CCOCC2)C(=O)[C@@H]13` (stereo not given in full): the z-score is 1 (inactive).
`CC(=O)n1cc(C(O)C2C=CC3C(=O)N(c4ccccc4)C(=O)C3N2Nc2ccc([N+](=O)[O-])cc2)c2ccccc21` (stereo not given): the z-score is -0.808 (inactive).
Regarding `CCOC(=O)C[C@H]1[C@H](OC(=O)c2ccc(C(=O)c3ccccc3)cc2)[C@@H](NC(=O)c2ccc3ccccc3n2)c2cc(OCCCO)ccc2N1C(=O)c1ccccc1`, the z-score was 0.34 (inactive).
For `COc1ccc(C#Cc2ccc3c(c2)[C@]2(C(=O)N3)[C@H](C(=O)NC[C@H](O)c3ccccc3)[C@H]3C(=O)O[C@H](c4ccccc4)[C@H](c4ccccc4)N3[C@@H]2c2ccc(O)cc2)cc1` the value was 1.25 (inactive); for `N#Cc1ccc(NN2C(C(O)C(c3ccccc3)c3ccccc3)C=CC3C(=O)N(c4ccccc4)C(=O)C32)cc1` (stereo not given), -1.99 (inactive); for `Cc1ccccc1C(O)C1C=CC2C(=O)N(c3ccccc3)C(=O)C2N1Nc1ccc(C(C)C)cc1` (stereo not given), -1.22 (inactive).
For `CO[C@H]1O[C@H](CO)[C@@H](OC(=O)Nc2cccc(F)c2)[C@H](OC(=O)Nc2ccccc2)[C@@H]1OC(=O)Nc1ccccc1` the value was -1.12 (inactive); for `C=CCOC(=O)[C@H]1[C@@H]2C(=O)O[C@@H](c3ccccc3)[C@@H](c3ccccc3)N2[C@@H](c2ccc(OCCOC(=O)[C@H]3C[C@H]4C(=O)N[C@@H](CCCCNC(C)=O)C(=O)N4[C@H]3c3ccc(O)cc3)cc2)[C@]12C(=O)Nc1ccc(I)cc12`, 1.36 (inactive).
For the compound `Cc1nc2cc(Br)ccc2c(=O)o1`, the z-score is 0.288 (inactive).
For the compound `CCCC[C@H]1OB(O)C[C@H]2C1=C(COC)Cn1c(=O)n(-c3ccccc3)c(=O)n12`, the z-score is 0.175 (inactive).
As for `COc1ccc([Si](C)(C)[C@@H]2[C@@H](CCO)O[C@]3(C(=O)N(Cc4ccc(N(C=O)c5ccccc5)cc4)c4ccccc43)[C@H]2C)cc1`, the z-score was 1.07 (inactive).
`CC(C)[Si](C#Cc1ccc(Oc2ccccc2)cc1)(O[Si](C#Cc1ccc(Oc2ccccc2)cc1)(C(C)C)C(C)C)C(C)C`: the z-score is 1.49 (inactive).
On to `CN1C=C(C(=O)OCCS(C)(=O)=O)C(C(=O)OCCS(C)(=O)=O)=CC(c2ccc(CO)cc2)=CC1C1CC1` (stereo not given), for which the z-score is -2.88 (inactive).
